PubChem BioAssay AID489043 (National Center for Advancing Translational Sciences (NCATS), 2010)
Inconclusive results are not listed. Activity calls are given as the source filed them. Calls follow the shape of the dose curve; as a rule, active = well fitted activation curve with a large enough effect; inconclusive = small, poorly fitted or top-dose-only effect; inactive = flat fitted curve, though single readings scatter.

target: Relaxin receptor 2 (Homo sapiens) (UniProt Q8WXD0); experiment: qHTS Assay for Agonists of the Relaxin Receptor RXFP1: RXFP2 Hit Validation; conditions: HEK293 RXFP2 cAMP TR-FRET, 30 min; series mostly up to 115 µM; activation: at the top concentration; also: nearly all actives have a fitted effect of over 65% in size;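 as to activation: 0% = buffer only basal cAMP and 100% = 29 nM porcine relaxin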
Sequence (Q8WXD0 whole entry, looked up): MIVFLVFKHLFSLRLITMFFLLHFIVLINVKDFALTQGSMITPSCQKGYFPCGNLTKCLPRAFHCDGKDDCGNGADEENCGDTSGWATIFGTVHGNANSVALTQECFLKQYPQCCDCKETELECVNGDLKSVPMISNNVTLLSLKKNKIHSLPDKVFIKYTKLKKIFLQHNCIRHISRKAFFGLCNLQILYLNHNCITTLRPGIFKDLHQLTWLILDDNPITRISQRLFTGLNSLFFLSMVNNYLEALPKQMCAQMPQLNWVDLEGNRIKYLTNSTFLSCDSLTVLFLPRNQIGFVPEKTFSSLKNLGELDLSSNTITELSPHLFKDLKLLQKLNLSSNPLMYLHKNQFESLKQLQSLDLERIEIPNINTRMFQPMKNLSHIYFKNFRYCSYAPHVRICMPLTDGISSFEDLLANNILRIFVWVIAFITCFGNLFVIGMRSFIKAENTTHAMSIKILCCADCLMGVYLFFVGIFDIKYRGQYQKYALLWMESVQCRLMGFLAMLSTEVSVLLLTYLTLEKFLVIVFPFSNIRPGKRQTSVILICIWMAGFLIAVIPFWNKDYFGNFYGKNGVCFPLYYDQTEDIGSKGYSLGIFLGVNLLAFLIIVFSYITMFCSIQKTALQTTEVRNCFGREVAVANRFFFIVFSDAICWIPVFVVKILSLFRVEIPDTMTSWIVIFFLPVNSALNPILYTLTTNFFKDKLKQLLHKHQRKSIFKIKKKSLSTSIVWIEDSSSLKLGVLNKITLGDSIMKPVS
Outline: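 Concentration-response EC50s (Hill equation) come from a cAMP TR-FRET assay in HEK293 RXFP2 cells, compound for 30 min at 37C with PDE4 inhibitor.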
Potency is read from the fitted curve at half-maximal effect.

| SMILES | activation | Potency |
| --- | --- | --- |
| O=C(Nc1ccccc1C(=O)N1CCNCC1)c1ccco1 | -3.31% [at 125 µM] (inactive) |  |
| Cc1cc(C)n2nc(C(=O)Nc3ccc4c(c3)OCCO4)nc2n1 |  | 6.9 µM (active) |
| COc1ccc(/C=C2/SC(=O)N(CCC(=O)Nc3ccc(C)cc3)C2=O)cc1OC | -63.1% (inactive) |  |
| C=C(C)C(=O)Nc1cccc(C2=NOC3(C2)C[C@@H](C(N)=O)N(C(=O)c2ccc(Cl)cc2)C3)c1 (stereo partly specified) | 3.65% (inactive) |  |
| CN(C)CCCn1c(SCC(=O)Nc2nc(-c3cccc(Br)c3)cs2)nc2ccccc2c1=O | -4.88% (inactive) |  |
| Cc1ccc(C(=O)Nc2cccc(C(F)(F)F)c2)cc1NC(=O)c1cnnc2ccccc12 | 5.25% (inactive) |  |
| COC(=O)c1cc(CN2C(=O)c3ccccc3C2=O)c(O)c([N+](=O)[O-])c1 |  | 38.9 µM (active) |
| CCc1cc2c(=O)nc3n(c2s1)Cc1ccccc1/C3=C(/O)c1cccc([N+](=O)[O-])c1 |  | 6.16 µM (active) |
| COC(=O)c1sc(N2C(=O)C(O)=C(C(=O)c3ccc(C)o3)C2c2ccc(F)cc2)nc1C (stereo unspecified) |  | 2.75 µM (active) |
| COc1ccc(CCn2c(=N)c(C(=O)NCC3CCCO3)cc3c(=O)n4cccc(C)c4nc32)cc1 (stereo unspecified) | 22.4% (inactive) |  |
| Nc1cc2ccncc2c2ccccc12 | 4.43% (inactive) |  |
| O=C(Oc1ccccc1)Oc1ccc2c(c1)oc(=O)c1ccccc12 |  | 19.4 µM (active) |
| COc1ccc(NC(=O)CCCc2nnc3n(C)c(=O)c4sccc4n23)cc1 |  | 34.6 µM (active) |
| O=C(O)CCSc1ccc2ccccc2n1 |  | 19.4 µM (active) |
| Nc1ncnc2c1ncn2C1OC(CO)C(O)C1O (stereo unspecified) |  | 7.76 µM (active) |
| C=CCNc1ncnc2c1ncn2C1OC(CO)C(O)C1O (stereo unspecified) | -17.7% (inactive) |  |
